# Screens from PubChem BioAssay.
# Hits are enriched below; roughly 6.3% of the tested compounds scored in any of these assays.
# VP16 counter = inhibits Gal4-VP16 luciferase reporter, ROR gamma counter-screen | Drosophila S2 Gal4-VP16 UAS-luciferase, luminescence, 20 h | Potency, µM (series often up to 53.6 µM), inactives show top-dose activity, negative = inhibition, usual class: inhibitors | 3.5% of 310,000 active;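 note: Gal4-VP16 expression switched on by copper sulfate through the metallothionein promoter; potency is the fitted concentration of half-maximal effect; % is set by controls: 0 for no effect and ±100 for the full control effect; nearly all actives have a fitted effect of over 50% in size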
# HepG2 viability = counter-screen for TGF-b inhibitors: cytotoxicity in HepG2 cells | Potency, µM (highest dose often 46.1 µM), for inactives: at the highest dose activity change, negative = cytotoxicity, hits mostly cytotoxic | AID 588856 | 0.76% of 410,000 active | HepG2 CAGA-GFP viability, ATP luminescence, 18 h; note: potency is the fitted concentration of half-maximal effect
#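 CellTiter-Glo luminescence gave cytotoxicity after 18 hours at 37 degrees C. The cells were HepG2 CAGA-GFP in 1% FBS DMEM, stimulated with 500 pg/mL TGF-beta after compound addition. %Activity was normalised to no-cell wells (complete cell-killing) and DMSO (no toxicity), and curves were fitted and classified.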
# ATXN2 expr inh = reduces ATXN2 reporter expression in HEK-293 cells; AID 1745845; HEK-293 ATXN2-luciferase reporter, luminescence, 24 h; 0.72% of 360,000 active; Potency, µM (titrated, usually from 57 µM), inactives show top-dose activity change, negative = inhibition, actives largely listed as inhibitors; note: potency is the fitted concentration of half-maximal effect; % is set by controls: 0 for no effect and ±100 for the full control effect; nearly all actives have a fitted effect of over 55% in size
#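 ATXN2-luciferase reporter cells (luciferase flanked by upstream and downstream ATXN2 gene portions) were treated 24 h at 37 °C with compounds at up to 57 uM. SteadyGlo luminescence gave expression; GF-AFC fluorescence gave viability.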
# ATXN viability = cell viability loss in ATXN counter-screen; S2 cells (HEK-293 line with an ATXN2-luciferase reporter) viability, CellTiter-Fluor protease fluorescence, 24 h; Potency, µM (highest dose often 56.7 µM), usual class: cytotoxic; 0.49% of 400,000 active; note: potency is the fitted concentration of half-maximal effect; nearly all actives have a fitted effect of over 40% in size
# RORgamma inh = ROR gamma (mouse) transcription inhibition. P51450. Drosophila S2 Gal4-RORgamma UAS-luciferase reporter, 20 h. Potency, µM (doses to about 53.6 µM), without a hit: top-dose activity change, negative = inhibition, actives largely listed as inhibitors. 5.4% of 310,000 active. AID 2551; note: potency is the fitted concentration of half-maximal effect; % is set by controls: 0 for no effect and ±100 for the full control effect; nearly all actives have a fitted effect of over 60% in size
# Target sequence (P51450 whole entry, looked up, the tested form may be a part): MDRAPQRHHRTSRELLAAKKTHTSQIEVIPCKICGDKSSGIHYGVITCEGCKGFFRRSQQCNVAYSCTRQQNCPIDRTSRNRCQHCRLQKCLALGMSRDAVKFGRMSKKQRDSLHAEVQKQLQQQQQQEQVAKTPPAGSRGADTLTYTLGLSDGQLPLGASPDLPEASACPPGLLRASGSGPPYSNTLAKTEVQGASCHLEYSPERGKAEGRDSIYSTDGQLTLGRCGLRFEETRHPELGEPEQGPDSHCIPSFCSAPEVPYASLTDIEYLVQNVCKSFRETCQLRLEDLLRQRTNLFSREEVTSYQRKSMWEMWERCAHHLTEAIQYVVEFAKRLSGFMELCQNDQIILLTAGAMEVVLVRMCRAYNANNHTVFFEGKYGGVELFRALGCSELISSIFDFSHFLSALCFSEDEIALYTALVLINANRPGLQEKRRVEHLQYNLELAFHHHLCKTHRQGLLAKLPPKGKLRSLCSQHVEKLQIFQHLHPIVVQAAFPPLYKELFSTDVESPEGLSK
#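 In this cell-based reporter format, copper sulfate (700 uM final) drives Gal4–ROR gamma fusion expression from a metallothionein promoter in Drosophila Schneider cells; compounds preincubated 1 hr, reporter read after 20 hr at ambient temperature.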
# TGFb inhibitor = blocks TGF-b signaling. 1.2% of 410,000 active. HepG2 CAGA-GFP TGF-b/SMAD3 reporter, GFP fluorescence, 18 h; TGF-beta stimulated, 500 pg/mL final. Potency, µM (doses to about 46.1 µM), for inactives: at the highest dose activity, negative = inhibition, hits mostly inhibitors. AID 588855; note: potency is the fitted concentration of half-maximal effect; % is set by controls: 0 for no effect and ±100 for the full control effect; nearly all actives have a fitted effect of over 65% in size
#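 Read-out: total well GFP (ex488/em500-530) summed from mean per-cell fluorescence. Cells: HEPG2 CAGA-GFP, 1% FBS DMEM, 18 h at 37 degrees C with 500 pg/mL final TGF-beta. Unstimulated wells served as the full-inhibition control; stimulated DMSO wells = 0%.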
# SK-N-SH 3D tox = reduced viability of SK-N-SH 3D spheroids, orthogonal test; shares compounds with ATXN2 expr inh; SK-N-SH 3D spheroid viability, PI/Hoechst imaging, 72 h; Potency, µM (highest dose often 30.7 µM), actives largely listed as inhibitors; 70% of 65 active
# SJGBM2 3D viab = lowers viability of SJ-GBM2 3D spheroids; shares compounds with ATXN2 expr inh; SJ-GBM2 3D spheroid viability, PI/Hoechst imaging, 72 h; Potency, µM (series often up to 30.7 µM), actives largely listed as inhibitors; 80% of 65 active; AID 1347136
# Daoy spheroid = kills Daoy spheroids in orthogonal 3D test | shares compounds with ATXN2 expr inh | Daoy 3D spheroid viability, PI/Hoechst imaging, 72 h | Potency, µM (highest dose often 30.7 µM), actives largely listed as inhibitors | 50% of 65 active | AID 1347137
# TC32 3D casp = TC32 spheroid caspase-3/7 activation, orthogonal screen. shares compounds with ATXN2 expr inh. TC32 3D spheroids, caspase-3/7 fluorescence imaging, 24 h. Potency, µM (series often up to 30.7 µM), actives largely listed as inhibitors. 30% of 65 active. AID 1347138
# TC32 spheroid = kills TC32 spheroids in orthogonal 3D test; shares compounds with ATXN2 expr inh; TC32 3D spheroid viability, PI/Hoechst imaging, 72 h; Potency, µM (doses to about 30.7 µM), most hits filed as inhibitors; 60% of 65 active
# MG63 spheroid = kills MG-63 (6-TG R) spheroids in orthogonal 3D test. 50% of 65 active. MG-63 (6-TG R) 3D spheroid viability, PI/Hoechst imaging, 72 h. Potency, µM (highest dose often 30.7 µM), usual class: inhibitors. shares compounds with ATXN2 expr inh
# RD spheroid = kills RD rhabdomyosarcoma spheroids in orthogonal 3D test; shares compounds with ATXN2 expr inh; RD rhabdomyosarcoma 3D spheroid viability, PI/Hoechst imaging, 72 h; Potency, µM (highest dose often 30.7 µM), hits mostly inhibitors; 50% of 65 active
# The depositor's hits bear a star; i = inactive; ? = inconclusive; · = not tested or not shown; [ ] = another dose, or the depositor's remark. Calls come from the whole dose curve; as a rule, active = well fitted curve in the direction sought with a large enough effect; inconclusive = small, poorly fitted or top-dose-only effect, or another doubt; inactive = no such curve, though single readings can be large; an effect the other way counts as inactive or inconclusive.
SMILES,VP16 counter,HepG2 viability,ATXN2 expr inh,ATXN viability,RORgamma inh,TGFb inhibitor,SK-N-SH 3D tox,SJGBM2 3D viab,Daoy spheroid,TC32 3D casp,TC32 spheroid,MG63 spheroid,RD spheroid
COC(=O)Nc1nc2ccc(C(=O)c3ccc(F)cc3)cc2[nH]1,-14%,·,-10%,·,7%,·,1µM*,0.91µM*,?,?,2µM*,?,?
NCCCC[C@H](N)C(=O)N[C@@H](CCCN=C(N)N)C(=O)N1CCC[C@H]1C(=O)N1CCC[C@H]1C(=O)NCC(=O)N[C@@H](Cc1ccccc1)C(=O)N[C@@H](CO)C(=O)N1CCC[C@H]1C(=O)N[C@@H](Cc1ccccc1)C(=O)O,6%,·,·,·,-8%,·,·,·,·,·,·,·,·
O=C(Cc1ccc(F)cc1)NCCc1csc(-c2ccc(C(F)(F)F)cc2)n1,·,-28%,?,i,·,-25%,·,·,·,·,·,·,·
CCOC(=O)C1CCN(S(=O)(=O)c2cc(-c3onc(C)c3C)ccc2C)CC1,·,-6%,·,·,·,-14%,·,·,·,·,·,·,·
Cn1cc(CNCC2CCN(c3ncc(C(=O)NO)cn3)CC2)c2ccccc21,·,·,61%,·,·,·,0.02µM*,0.026µM*,0.18µM*,?,0.064µM*,0.72µM*,0.32µM*
CCn1c(=O)c2sccc2n2c(CCCC(=O)Nc3ccc(C)cc3)nnc12,·,1%,·,·,·,-3%,·,·,·,·,·,·,·
CC(=O)O[C@@]12CO[C@H]1C[C@H](O)[C@@]1(C)C(=O)[C@H](O)C3=C(C)[C@@H](OC(=O)C(O)[C@@H](NC(=O)OC(C)(C)C)c4ccccc4)C[C@@](O)([C@@H](OC(=O)c4ccccc4)[C@@H]21)C3(C)C (some centres not stated),·,·,?,·,·,·,0.026µM*,0.0046µM*,2.6µM*,i,?,8.1µM*,?
O=C1C(Cl)=C(NCCN2CCOCC2)C(=O)c2ncccc21,2.8µM*,·,9.7µM*,·,4.5µM*,·,3.2µM*,4.6µM*,6.4µM*,i,11µM*,5.1µM*,11µM*
CC(=O)O[C@H]1C(=O)[C@@]2(C)[C@H]([C@H](OC(=O)c3ccccc3)[C@]3(O)C[C@H](OC(=O)[C@H](O)[C@@H](NC(=O)c4ccccc4)c4ccccc4)C(C)=C1C3(C)C)[C@]1(OC(C)=O)CO[C@@H]1C[C@@H]2O,?,-39%,-24%,?,?,-20%,0.14µM*,0.01µM*,0.14µM*,?,0.014µM*,?,0.057µM*
Cc1ccc(-n2c(=O)c3oc4ccccc4c3n(Cc3cccc(F)c3)c2=O)cc1C,·,-7%,·,·,·,?,·,·,·,·,·,·,·
Cc1ccc(-c2ncn(-c3ccc(Nc4nccc(-c5cccc(N6CCOCC6)c5)n4)cc3)n2)cn1,·,·,4.9µM*,·,·,·,0.91µM*,1.6µM*,·,i,i,i,?
CCOc1cc(N2CCC(O)CC2)ccc1Nc1ncc2c(n1)N(C)c1ccccc1C(=O)N2C,·,·,64%,·,·,·,?,i,i,i,i,i,?
CCCCCCn1c(=O)c(-c2ccccc2)c(O)c2ccccc21,-11%,21%,-1%,i,1%,30%,·,·,·,·,·,·,·
CCOC(=O)C1=C(C)NC(=O)NC1c1c(OC)ccc2ccccc12 (configuration not stated),-1%,9%,-7%,i,17%,13%,·,·,·,·,·,·,·
O=C(O)CCNc1cc(N2CCN(C(=O)c3ccco3)CC2)c2noc3c2c1C(=O)c1ccccc1-3,-13%,-3%,-17%,?,-12%,-11%,·,·,·,·,·,·,·
C[C@]1(c2nc3c(C(N)=O)cccc3[nH]2)CCCN1,·,·,12%,·,·,·,4.6µM*,4.1µM*,?,i,?,?,i
Cc1cc(NC(=O)/C=C/c2cccc(Cl)c2)n(-c2nc3ccccc3[nH]2)n1,?,-25%,?,?,?,0%,·,·,·,·,·,·,·
CC(C)C[C@H](NC(=O)[C@H](Cc1ccccc1)NC(=O)c1cnccn1)B(O)O,·,·,0.027µM*,50µM*,·,·,0.01µM*,0.016µM*,0.032µM*,0.18µM*,0.018µM*,0.081µM*,0.011µM*
O=C(Nc1ccc(Br)cc1)c1cccn1-c1ncc(C(F)(F)F)cc1Cl,-9%,-95%,-23%,i,?,?,·,·,·,·,·,·,·
CC(=O)OCC(=O)[C@@]12N=C(C)O[C@@H]1C[C@H]1[C@@H]3CCC4=CC(=O)C=C[C@]4(C)[C@H]3[C@@H](O)C[C@@]12C,·,·,-6%,i,·,·,i,?,i,i,i,i,i
